Experimental findings from PubChem BioAssay (Tox21) are described below.

The structures appear in SMILES notation. A number with no mark means an inactive call. Where a call stands in place of a potency, no number is given. Active and inactive are the calls of the source. Calls follow the shape of the full dose curve.

Acetylcholinesterase (Homo sapiens), sequence (P22303 whole entry, looked up): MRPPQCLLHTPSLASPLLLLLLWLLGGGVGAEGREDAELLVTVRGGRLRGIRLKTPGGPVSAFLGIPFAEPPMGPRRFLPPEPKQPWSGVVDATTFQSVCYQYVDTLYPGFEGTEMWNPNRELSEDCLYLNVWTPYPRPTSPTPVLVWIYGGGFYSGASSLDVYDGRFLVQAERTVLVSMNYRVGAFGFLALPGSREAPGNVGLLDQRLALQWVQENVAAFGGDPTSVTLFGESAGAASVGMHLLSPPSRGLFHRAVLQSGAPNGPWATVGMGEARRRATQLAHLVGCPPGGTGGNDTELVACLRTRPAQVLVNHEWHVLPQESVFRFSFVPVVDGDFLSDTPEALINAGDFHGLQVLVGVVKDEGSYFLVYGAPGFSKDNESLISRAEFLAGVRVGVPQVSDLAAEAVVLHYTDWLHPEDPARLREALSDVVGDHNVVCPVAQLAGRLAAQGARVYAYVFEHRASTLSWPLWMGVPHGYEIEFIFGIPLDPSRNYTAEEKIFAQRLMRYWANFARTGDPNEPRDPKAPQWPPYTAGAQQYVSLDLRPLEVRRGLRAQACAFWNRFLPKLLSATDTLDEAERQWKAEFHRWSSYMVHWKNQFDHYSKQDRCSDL

The target in the experiment is Acetylcholinesterase (Homo sapiens) (UniProt P22303). In words: Acetylcholinesterase (AChE) small molecule antagonists: enzyme-based qHTS assay with human liver microsomes (AID 1347399). Also: nearly all actives have a fitted effect of over 60% in size. Particulars: Potency: qHTS inhibition; outcome: qHTS inhibition; series mostly up to 115 µM. From the text:
National Center for Advancing Translational Sciences [NCATS]
Division of Preclinical Innovation [DPI]
U.S. Environmental Protection Agency [EPA]
National Institutes of Environmental Health Sciences [NIEHS]
National Toxicology Program [NTP]
U.S. Food and Drug Administration [FDA]
Acetylcholinesterase (AChE) is the primary cholinesterase in the body that hydrolyzes a key neurotransmitter, acetylcholine. Inhibition of AChE activity can lead to neurotoxicity. The known inhibitors include organophosphorous pesticides (OP), chemical warfare agents, drugs, and various phytochemicals. Some compounds like OP compounds may need metabolic activation to be active AChE inhibitors. The cytochrome P450 (CYP) superfamily in the human microsomes is responsible for the metabolism of various endogenous and exogenous compounds.
An enzyme-based assay with the recombinant human AChE, human liver microsomes and Amplite Colormetric acetylcholinesterase assay kit (AAT Bioquest, Sunnyvale, CA) was used to evaluate compounds in the Tox21 10K library that need metabolic activation for AChE inhibition. The assay uses 5, 5-dithiobis-(2-nitrobenzoic acid) (DTNB) to quantify the thiocholine produced from the hydrolysis of acetylthiocholine by AChE.
Tox21 Assay Protocol Summary:
For the enzyme-based AChE assay with microsomes addition, a mixture of human AChE (50 mU/mL) and human liver microsomes (0.25 mg/mL, final concentration) in 3 uL/well was dispensed into black, clear-bottom 1536-well plates using a Multidrop Combi dispenser (Thermo Scientific, MA). Then, 23 nL of compound or DMSO (vehicle control) was transferred into the assay plates by a Pintool Station (Wako Automation, CA). Following compound addition, 1 uL of NADPH (0.25 mg/mL, final concentration) was transferred to the assay plate by a Flying Reagent Dispenser (Beckman Coulter, CA). The plates were incubated for 30 min at 37 C and 5% CO2, followed by the addition of 4 uL of colorimetric detection cocktail solution (DTNB, acetylthiocholine) into each well using a Flying Reagent Dispenser (Beckman Coulter, CA) and then 10 min incubation at room temperature.
On the technique in general: Quantitative high-throughput screening tests each substance at several concentrations.
Take `COc1ccc(/C=C/S(=O)(=O)NC(=O)c2ccc(C)cc2Cl)cc1`: the Potency entry was “inactive”.

For `COC(=O)c1cc(Cl)ccc1OC`, the Potency entry was “inactive”. In the case of `CCC(C)S` (stereo not given), the activity change, negative = inhibition was -0.581% [at 4.07 µM].

On to `O=C(O)c1cccc(C(F)(F)F)c1`, for which the Potency result is “inactive”. `CCCCCCCCN1CCCC1=O`: the Potency entry was “inactive”. Same read-out and setting: next, `COc1ccc(OC)c(Cl)c1`: “inactive”; `C=C1CC[C@H]2O[C@]2(C)CC[C@@H]2[C@@H]1CC2(C)C`: “inactive”; `C#C[C@]1(OC(C)=O)CC[C@H]2[C@@H]3CCC4=C/C(=N/O)CC[C@@H]4[C@H]3CC[C@@]21CC`: “inactive”. With `COc1cc2nc(N3CCN(C(=O)c4ccco4)CC3)nc(N)c2cc1OC`, the activity change, negative = inhibition is -0.588% [at 23.6 µM]. Regarding `CN(CCCN1c2ccccc2CCc2ccccc21)CC(=O)c1ccc(Cl)cc1`, the Potency entry was “inactive”. The same measure, in the same setting: next, `CCCCC/C=C\C=C\C(=O)OCC`: “inactive”. On the same count and under the same terms, the same measure for `CCN(CC)c1ccc2c(c1)Oc1cc(N(CC)CC)ccc1C21OC(=O)c2ccccc21`: “inactive”. For `CC(=O)SCC(CC(=O)c1ccc(C)cc1)C(=O)O` (stereo not given), the Potency entry is “inactive”. As to `CC(C)[N+](C)(C)CC(O)COc1cccc2ccccc12` (stereo not given), the Potency result is “inactive”. The same measure, in the same setting: the same measure for `C=CC(C)=CCC=C(C)C`: “inactive”; for `CC(=O)OCC(C)OC(C)=O` (stereo not given): “inactive”. On the same count and under the same terms, the same measure for `c1ccc(C(O[C@@H]2CCCN(CCc3ccc4c(c3)OCO4)C2)c2ccccc2)cc1`: “inactive”; for `CCC[C@@H]1C[C@@H](C(=O)N[C@@H]([C@H]2O[C@H](SC)[C@H](O)[C@@H](O)[C@H]2O)[C@@H](C)O)N(C)C1`: “inactive”; for `CCCCCCCCCCCl`: “inactive”. With `CCCCCCOc1ccc(N)cc1`, the Potency entry is “inactive”. Same read-out and setting: the same measure for `CC(=O)N(CC(=O)N(C)C)c1ccccc1`: “inactive”; for `O=C1c2ccccc2C(=O)C1(O)O`: “inactive”; for `[O-][n+]1ccc(Cl)cc1`: “inactive”. As to `CC1(C)CCC(C)(C)c2cc(C(=O)Nc3ccc(C(=O)O)cc3)ccc21`, the Potency entry was “inactive”. Same read-out and setting: next, `Cc1oc(=O)oc1COC(=O)[C@@H]1N2C(=O)[C@@H](NC(=O)[C@H](N)c3ccccc3)[C@H]2SC1(C)C`: “inactive”. Regarding `CC(=O)OCC(=O)[C@@]12OC(C)(C)O[C@@H]1C[C@H]1[C@@H]3C[C@H](F)C4=CC(=O)C=C[C@]4(C)[C@@]3(F)[C@@H](O)C[C@@]12C`, the Potency entry is “inactive”. For `CCCCCCCCCCCBr`, the Potency entry is “inactive”. The same measure, in the same setting: next, `Cc1nc(-c2ccccn2)ncc1C(=O)Nn1cc(C)c2cc(F)ccc21`: “inactive”; `Cc1ccc(O)c([C@H](CCN(C(C)C)C(C)C)c2ccccc2)c1`: “inactive”. Same read-out and setting: the same measure for `COc1cc2nc(Cl)nc(N)c2cc1OC`: “inactive”. On the same count and under the same terms, the same measure for `COc1c(C)c2c(c(O)c1C/C=C(\C)CCC(=O)O)C(=O)OC2`: “inactive”; for `COP(=O)(O)OP(=O)(O)OC`: “inactive”.

Take `CC(C)C(=O)OCCc1ccccc1`: the Potency result is “inactive”. Still for that read-out and setting: next, `CC(C)=CCC/C(C)=C\C#N`: “inactive”; `Cc1ccc(C(C)OC(=O)C2(C)CCC(C(=O)O)C2(C)C)cc1` (stereo not given): “inactive”. On the same count and under the same terms, the same measure for `CC(=O)Nc1ccc(S(N)(=O)=O)cc1`: “inactive”; for `CCN(CC)CCNC(C(=O)OCCC(C)C)c1ccccc1` (stereo not given): “inactive”; for `CO[Si](CCCS)(OC)OC`: “inactive”. Turning to `CCCCCCCCCCCCCCCCN(C)C`, the activity change, negative = inhibition was -0.307% [at 10.5 µM]. On to `CCOC(=O)c1ccc(N(C)C)cc1`, for which the Potency result was “inactive”.
